tim10-1 inh = growth inhibitors of tim10-1 mutant yeast, primary screen, luminescence, uHTS. inhibition, % at 20 µM. S. cerevisiae tim10-1 ts strain growth, BacTiter-Glo, 24 h. 2.2% of 330,000 active;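 active = inhibition of at least 40%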;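 note: mutant grown at 25 °C; 0% = DMSO wells with yeast and 100% = wells holding no yeast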
TIM10 inh = growth inhibitors of isogenic TIM10 control yeast, primary screen, counter-screen for tim10-1 yeast inhibitor project, luminescence, uHTS. AID 463195, 2010. inhibition, % at 10 µM. 1.4% of 330,000 active. S. cerevisiae TIM10 strain growth, BacTiter-Glo luminescence, 24 h;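 active = inhibition of 40% or more at the single tested concentration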;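 note: wild-type TIM10 isogenic control strain grown at permissive 25 °C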
tim23-1 inh = growth inhibitors of tim23-1 mutant yeast, primary screen, luminescence, uHTS; S. cerevisiae tim23-1 growth, BacTiter-Glo luminescence, 24 h; inhibition, % at 20 µM; 1.3% of 330,000 active; AID 463212, 2010;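 active = growth inhibition of the mutant yeast at or above 50%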;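 note: temperature-sensitive mutant grown at 25 °C; plate controls were DMSO-treated mutant yeast for no effect and medium wells lacking yeast for full effect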
NALP1 inh = NALP1 inflammasome inhibitors in reconstituted yeast, colorimetric, S. cerevisiae, triplicate retest; S. cerevisiae NALP1/ASC/caspase-1 growth, X-gal OD620, 72 h; inhibition, % at 10 µM; 0.61% of 280,000 active; AID 2071, 2009; in the data active = inhibition mostly above about 24%, no sharp cut-off; inactive = mostly below about 32%
NLRP3 yeast inh = NALP3 inflammasome inhibitors in reconstituted yeast, primary screen, luminescence, uHTS; Yeast reconstituted NLRP3/ASC/caspase-1, beta-gal luminescence, 24 h; inhibition, % at 10 µM; 0.39% of 330,000 active;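 active = inhibition of 50% or more; inactive = inhibition below 50%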;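 note: plate controls were induced DMSO wells for no effect and uninduced yeast grown without galactose for full effect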
tim10-1 confirm = growth inhibitors of tim10-1 mutant yeast, confirmation, single concentration, luminescence, S. cerevisiae. shares compounds with tim10-1 inh. 56% of 7,400 active. AID 463213, 2010. inhibition, % at 20 µM. S. cerevisiae tim10-1 ts strain growth, BacTiter-Glo, 24 h;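 active = inhibition of yeast growth at or above a set limit in either of two repeat tests at 20 µM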;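 note: tim10-1 mutant grown at permissive 25 °C to find synthetic lethal compounds; 0% = DMSO yeast wells and 100% = medium wells without yeast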
TIM10 conf = growth inhibitors of wild-type TIM10 yeast, confirmation, counter-screen for tim10-1 synthetic lethality project, single concentration, luminescence, S. cerevisiae; shares compounds with TIM10 inh; S. cerevisiae tim10 strain growth, BacTiter-Glo luminescence, 24 h; inhibition, % at 10 µM; 63% of 4,600 active;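 active = inhibition of yeast growth at or above a set limit in either of two replicates at 10 µM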;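 note: this counterscreen used the strain with wild-type TIM10; 0% = yeast with DMSO and 100% = medium wells lacking yeast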
tim23-1 confirm = tim23-1 mutant yeast growth inhibitors, confirmation, luminescence, single concentration. shares compounds with tim23-1 inh. S. cerevisiae tim23-1 growth, BacTiter-Glo luminescence, 24 h. inhibition, % at 20 µM. 83% of 4,400 active. AID 463218, 2010;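 active = inhibition above about 39% in either of two replicate wells at 20 µM, limit read from the data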;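 note: temperature-sensitive tim23-1 mutant grown at 25 °C; 0% = DMSO wells with yeast and 100% = medium wells without yeast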
* marks the source's active call; other numbers are inactive results; / = no result shown. A selection: hits, their analogues and other compounds. The true share with any hit is near 4.1%.

SMILES | tim10-1 inh | TIM10 inh | tim23-1 inh | NALP1 inh | NLRP3 yeast inh | tim10-1 confirm | tim23-1 confirm | others
O=S(=O)(c1cccc(-c2nc3ccccc3s2)c1)N1CCOCC1 | 40.6* | 43.1* | 52.5* | 1.8 | -39.8 | 39.7* | 40.4* | TIM10 conf=30.3*
CCN1CCN(c2ncnc3c2oc2nc(C(C)C)c4c(c23)CCC4)CC1 | / | / | / | 27.6 | / | / | /
N/C(Cc1ccc(Cl)cc1Cl)=N\OC(=O)c1ccccc1F | 62.6* | 81.4* | 64.8* | 29.6 | 4.4 | 14.1 | 52.5* | TIM10 conf=87.6*
O=[N+]([O-])c1ccc(N/N=C/c2cn(Cc3ccc(F)cc3)c3ccccc23)nc1 | / | / | / | 19.6 | / | / | /
COc1ccccc1CNC(=O)/C(C#N)=C/c1ccc(OC)c(OC)c1OC | 46.0* | 23.5 | 53.5* | -4.4 | 13.5 | 44.9* | -22.6
O=c1oc(-c2ccccc2Cl)nc2ccsc12 | 43.6* | 34.5 | 70.1* | -3.6 | 9.8 | 34.9* | 59.7*
Cc1cccc(OCCNc2cc(N3CCN(C)CC3)ccc2[N+](=O)[O-])c1 | 28.9 | 20.1 | 23.9 | -1.3 | 42.1 | / | /
Cc1noc(-c2ccc(Cl)cc2)c1C(=O)O/N=C(\N)c1ccc(C(C)(C)C)cc1 | 44.6* | 75.7* | 71.3* | / | 11.0 | 12.4 | 58.0* | TIM10 conf=84.5*
CC1=CC2=NC(=O)/C(=C\c3cccn3CCOc3cc(C)ccc3C)C(=N)N2O1 | 14.7 | 12.9 | 28.9 | 31.8 | 20.0 | / | /
O=C1NC2(CCCCC2)C(=O)N1Cc1cccc(C(F)(F)F)c1 | 21.4 | 13.7 | 29.1 | -13.1 | 17.5 | / | /
COc1ccc(-c2csc(Nc3ccccc3)n2)cc1 | 46.2* | 61.1* | 54.2* | -0.7 | 14.2 | 36.8* | 47.6* | TIM10 conf=43.3*
Cc1ccc(-n2ncc(Cl)c2C(=O)NC2CC2)cc1 | 21.9 | 10.9 | 4.0 | 15.5 | 15.2 | / | /
CCN(Cc1ccccc1)C(c1ccccn1)c1nnnn1C1CCCCC1 (stereo unspecified) | 41.9* | 60.5* | 62.0* | 10.9 | 8.7 | 51.1* | 64.6* | TIM10 conf=62.0*
CCCCNC(=O)/C(=C\c1ccc([N+](=O)[O-])o1)NC(=O)c1ccccc1 | 37.9 | 27.9 | 32.1 | -27.6 | 18.0 | / | /
O=C(O)c1cc([N+](=O)[O-])ccc1NCc1ccccn1 | -19.9 | -4.6 | -7.4 | / | 15.0 | / | /
N#Cc1cnn(-c2ccccc2)c1NC(=O)c1ccccc1F | 15.9 | 10.1 | 22.1 | / | 5.6 | / | /
O=C(c1cccc([N+](=O)[O-])c1)c1ccc2c(c1)OCCOCCOCCOCCO2 | 7.1 | 6.2 | 10.6 | 0.8 | 1.3 | / | /
CCNC(=S)NNC(=O)c1cc(-c2ccc(OC)cc2)nc2ccccc12 | 81.8* | 54.2* | 85.8* | 26.3 | 6.4 | 73.7* | 78.4* | TIM10 conf=-29.5
Cc1c(/C=C/C(=O)c2ccc(Cl)s2)cnn1C | 44.6* | 48.5* | 57.9* | 2.2 | -4.8 | 35.8* | 46.7* | TIM10 conf=36.6*
O=C(NC(=S)Nc1cccc2cc(O)ccc12)c1ccccc1Br | 45.6* | 14.7 | 51.5* | -3.7 | 36.8 | 20.6 | 49.0*
CCCc1ccc(/C=C2\C(=O)c3ccccc3C(O)=C2C(=O)OCC)cc1 | 65.9* | 45.1* | 51.6* | / | 3.6 | 66.0* | 57.4* | TIM10 conf=48.4*
CSc1nc2ccc(NC(=O)c3ccc(F)c(F)c3)cc2s1 | -7.7 | 1.9 | -19.8 | 4.6 | 26.0 | / | /
COc1cc(OC)c(NC(=S)Nc2cc(Cl)cc(Cl)c2)cc1Cl | 54.5* | 41.1* | 53.7* | 33.3 | 4.2 | 52.7* | 58.5* | TIM10 conf=-9.4
CCOC(=O)C1=C(C)N=C2SC(C(=O)OC)=CC(=O)N2C1c1ccc(F)cc1 (stereo unspecified) | 75.0* | 76.6* | 86.5* | 23.8 | 33.6 | 80.6* | 77.8* | TIM10 conf=84.4*

From PubChem BioAssay
